Shown are actives, neighbours in structure and some others; about 0.41% of the full set was active somewhere.
LDHA block – LDHA (human) enzyme inhibition. P00338. purified LDHA, NADH/diaphorase-resazurin fluorescence; hits give low values. activity change, % (values are at about 110 or 230 µM). 480,000 tested, 0.15% active. AID 1347041; in the data active = activity change below about -30%; inconclusive = mostly about -25% to -30%;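 also: plate controls were DMSO wells for no effect and wells without enzyme for full effect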
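Enzyme activity of human lactate dehydrogenase 5 (2 nM; 0.06 mM NADH, 0.2 mM pyruvate, 5 min, RT) is measured via a resazurin/diaphorase fluorescence readout of residual NADH.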
TRPV1 agonist – activates the human vanilloid receptor TRPV1. TRPV1-expressing cells, Fluo-8 calcium influx, agonist mode. activation, % at 8.33 µM. 320,000 tested, 0.19% active. AID 540275; in the data active = activation above about 80%; inconclusive = between about 30% and that limit; also: 0% is about no effect
Target sequence (Q8NER1 whole entry, looked up): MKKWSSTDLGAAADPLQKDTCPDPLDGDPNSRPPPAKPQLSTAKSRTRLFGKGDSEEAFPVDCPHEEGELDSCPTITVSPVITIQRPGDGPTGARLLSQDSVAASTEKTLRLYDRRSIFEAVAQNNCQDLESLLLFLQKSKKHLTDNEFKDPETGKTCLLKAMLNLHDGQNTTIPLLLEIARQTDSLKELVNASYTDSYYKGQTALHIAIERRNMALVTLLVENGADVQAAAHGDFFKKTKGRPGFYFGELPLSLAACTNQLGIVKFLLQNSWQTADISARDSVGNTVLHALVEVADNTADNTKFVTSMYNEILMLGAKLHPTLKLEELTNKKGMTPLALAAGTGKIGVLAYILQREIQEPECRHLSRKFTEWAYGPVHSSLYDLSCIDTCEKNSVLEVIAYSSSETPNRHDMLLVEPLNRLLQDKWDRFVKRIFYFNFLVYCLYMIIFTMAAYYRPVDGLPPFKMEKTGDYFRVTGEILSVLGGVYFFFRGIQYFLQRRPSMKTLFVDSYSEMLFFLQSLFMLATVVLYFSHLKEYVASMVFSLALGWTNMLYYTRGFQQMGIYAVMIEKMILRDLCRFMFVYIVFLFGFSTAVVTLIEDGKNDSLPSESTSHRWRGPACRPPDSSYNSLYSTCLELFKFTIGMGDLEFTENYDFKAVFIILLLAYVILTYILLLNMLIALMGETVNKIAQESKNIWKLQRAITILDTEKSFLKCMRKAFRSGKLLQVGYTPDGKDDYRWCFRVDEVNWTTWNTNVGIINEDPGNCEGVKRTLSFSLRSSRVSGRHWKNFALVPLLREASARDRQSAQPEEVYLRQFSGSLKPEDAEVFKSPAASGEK
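Cells expressing TRPV1 were dye-loaded with Fluo-8 and read kinetically: 10 s baseline, 3 min after compound (agonist portion), then 2 min after EC20 capsaicin (allosteric enhancer portion). Calcium-bound dye fluorescence at 480/520 nm.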
TRPV1 PAM – enhances activation of the human vanilloid receptor TRPV1; Q8NER1; TRPV1-expressing cells, Fluo-8 calcium influx, capsaicin EC20 potentiation; potentiation, % at 8.33 µM; 320,000 tested, 0.02% active; AID 540277; in the data active = potentiation above about 80%; inconclusive = between about 30% and that limit; also: 0% is about no effect
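Fluo-8 calcium influx in TRPV1-expressing cells, kinetic read (ex 480/em 520 nm). Compound added and read 3 min for agonist activity, followed by capsaicin at EC20 final and 2 min further read for enhancement.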
TRPML1 blocker – inhibitors of human TRPML1 channel; activity change, negative = inhibition, % (concentration not given with the values); Q9GZU1; 390,000 tested, 0.02% active; AID 624415; TRPML1-inducible cells, Ca2+ dye fluorescence, FDSS; hits give low values; inhibition of EC80 agonist-evoked calcium signal; in the data active = activity change below about -50%; inconclusive = between about -30% and that limit;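 also: stimulus is agonist 54-4 at its EC80 concentration; % is scaled to controls: 0 for no effect and ±100 for the full control effect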
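Tet-induced TRPML1-DL cells loaded with Ca8 no-wash calcium dye were read kinetically on FDSS. Compound addition was followed by EC80 agonist 54-4 (4 uM final); inhibition was read over 110 s.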
TRPML1 ag – human mucolipin-1 channel agonism; Q9GZU1; TRPML1-expressing cells, Ca2+ dye fluorescence, FDSS; activation, % (test concentration not listed); 410,000 tested, 0.12% active; AID 624414; in the data active = activation above about 50%; inconclusive = mostly about 30% to 49%; also: 0% is about no effect
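Agonist activity was taken from a 110 s kinetic Ca2+ dye read on the FDSS after pinning compounds onto TRPML1-DL cells. The cells were seeded at 1,500/well with Tet inducer, incubated about 16 h, then dye-loaded at room temperature.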
* = called active by the depositor; u = inconclusive; x = no result given; ! = not active in a repeat.

SMILES	LDHA block	TRPV1 agonist	TRPV1 PAM	TRPML1 blocker	TRPML1 ag
CSCC[C@@H](CO)NC(=O)c1ccc2nc(C3CCCCC3)oc2c1	-1	3	0	-7	0
O=C(NC1CC1)c1c(-n2cnnn2)sc2c1CCCC2	-2	x	x	x	x
Cc1ccc(-c2cnc3c(Nc4cccc(OC(F)(F)C(F)F)c4)nccn23)cc1	-39*	x	x	x	0
O=C(COC(=O)C12CC3CC(CC(Cl)(C3)C1)C2)Nc1ccc2[nH]c(=O)[nH]c2c1	-3	u	-11	0	0
Cc1ccc(N2NC3(CCCC(C)C3)NC2=S)cc1C (stereo not drawn)	7	x	x	x	x
CN(C)c1ccc(/C=C/c2ccnc3c(O)cccc23)cc1	4	x	x	x	1
O=C1ON=C(c2ccc([N+](=O)[O-])cc2)/C1=C/c1ccccc1O	-43*	3	-4	3	-1
O=C1N/C(=N\S(=O)(=O)c2ccccc2)S/C1=C\c1cc([N+](=O)[O-])ccc1O	-36*	29	-1	2	51*
COCCNC(=O)CCc1c(C)nc2c(c(C)nn2-c2ccc(C)cc2)c1C	-15	85*	7	-12	1
COc1ccc(S(=O)(=O)N2CCN(CC(=O)Nc3c(C)n[nH]c3C)CC2)cc1OC	-36*	x	x	-9	0
CCCc1nn2c(=O)cc(COC(=O)c3cccc(NC(=O)CCc4ccccc4)c3)nc2s1	0	x	x	-62*	2
CCOc1cccc(OCCOCCNC(C)(C)C)c1	-32*	-7	-1	-19	-1
Cc1ccc(NC(=O)C(C)OC(=O)C2=CN3CCS(=O)(=O)N=C3C=C2)cc1 (stereo not drawn)	3	x	x	x	x
COc1cc(Cl)c(C)cc1NC(=O)Cc1cccs1	-2	17	u	2	0
CCC(C)NCCCOc1ccc(Cl)cc1C(C)(C)C (stereo not drawn)	-41*	0	17	3	0
COC(=O)CCCC1=CC2=CC(=O)C(C)(OC(=O)c3cccs3)C(=O)C2=CN1CCc1ccccn1 (stereo not drawn)	13	0	u	-4	0
CCN(CC)S(=O)(=O)c1ccc(OC(C)C)c(NC(=O)c2ccc(OC(F)F)c(OC)c2)c1	10	x	x	x	x
O=C(O)c1ccc(CSC(F)F)o1	-4	x	x	x	x
Cc1cccc(NC(=O)N2CCC(n3nnc4cc(C)ccc43)CC2)c1	2	u	-11	-3	1
CN1CCN(C(C(=O)O)c2cn(CC(=O)O)c3cc(Cl)ccc23)CC1 (stereo not drawn)	-1	x	x	x	x
S=c1[nH]nc(-c2ccccn2)n1/N=C/c1ccc(Br)s1	-3	-1	5	-30	78*
c1ccc(-c2ccccc2OCCOCCN2CCOCC2)cc1	-45*	7	-5	-3	0
COc1ccc(/C=C/C(=O)c2ccc(OC(F)F)c(OC)c2)c(OC)c1	4	x	x	x	x
CCOC(=O)c1ccc(NC(=O)CSc2nc(=O)[nH]nc2C)cc1	-3	x	x	x	x
O=C(Nc1ccc2c(c1)CCC2)c1cccc(F)c1	-5	97*	-17	10	0
SMILES	LDHA block	TRPV1 agonist	TRPV1 PAM	TRPML1 blocker	TRPML1 ag
CSCCNC(=O)c1ccc2nc(C3CCCCC3)oc2c1	-9	92*	1	22	-1
Cc1cc(O)c2c(CN3CCN(Cc4ccccc4)CC3)cc(=O)oc2c1	-31*!	24	-2	13	-1
Cc1cc2c(NC(=O)CCCC(=O)O)cccc2nn1	8	-2	-20	6	0
O=C(N/N=C/c1cc(Br)c(Br)o1)c1cc2ccccc2o1	-44*	u	-8	-5	0
O=C(c1cccs1)N1CCN(Cc2ccncc2)CC1	-33*	4	-3	34	1
COCCOc1nc2c(c(=O)n(C)c(=O)n2C)n1C(C)c1ccccc1 (stereo not drawn)	-36*	x	x	x	x
CCOc1ccc(NC(=O)CCCn2c(=O)c3cccn3c3ccccc32)cc1	-31*	x	x	x	x
CC(C)Sc1nnc(COc2ccc(Cl)cc2)n1C	-2	x	x	x	x
Fc1ccccc1CNC(=S)NCc1ccc(Cl)cc1	1	84*	9	23	0
O=C(Cc1ccccc1)NCCSC1CCCCC1	5	94*	-17	6	1
O=c1oc2cc(O)ccc2cc1-c1nnc(Nc2ccccc2F)s1	-5	x	x	3	71*
COc1ccc(C(=O)/C=C/c2cccs2)c(OC)c1	14	x	x	x	x
Cc1ccc(NC(=O)/C(Cl)=C\c2ccccc2)cc1	-6	-1	-2	52	3
CC(CNC(=O)c1ccc(C(C)(C)C)cc1)NC(=O)c1ccc(C(C)(C)C)cc1 (stereo not drawn)	-23	x	x	x	x
N=C1/C(=C\c2coc3ccccc3c2=O)C(=O)N=C2SC=CN12	4	u	0	-7	72*
C/C(=N\NC(=S)NC(C)C)c1ccccc1	-8	26	-13	x	x
O=C(Nc1cccc(Oc2ccccc2)c1)C1CCCO1 (stereo not drawn)	7	x	x	x	x
CC1CC(C)CN(S(=O)(=O)c2ccc(C(C)(C)C)cc2)C1 (stereo not drawn)	-6	23	2	-13	56*
CC(=O)Nc1sc(N/N=C/c2ccccc2)nc1-c1ccc(C)cc1	2	4	3	18	0
Cc1ccc(F)c(Nc2ncnc3c2oc2ccccc23)c1	6	x	x	x	x
Cc1ccc2c(=O)cc(C(=O)NCC(c3cccs3)N3CCCC3)oc2c1 (stereo not drawn)	2	x	x	x	x
Cc1ccc(NC(=O)C2=CCN(S(=O)(=O)c3ccc(F)cc3)CC2)c(C)c1	-20	u	-14	-19	1
Cc1ccc2c(c1)c1c3n2CCN(C(=O)c2ccc(C(F)(F)F)cc2)C3CCC1 (stereo not drawn)	-5	x	x	-28	56*
COC(=O)c1sc(S(=O)(=O)Nc2ccc(Br)cc2F)c(C(=O)OC)c1C	-15	x	x	x	x
CS(=O)c1ccc(C(=O)OCc2cc(Cl)c3c(c2)OCCCO3)cc1 (stereo not drawn)	-1	x	x	x	x
SMILES	LDHA block	TRPV1 agonist	TRPV1 PAM	TRPML1 blocker	TRPML1 ag
Cc1cccc(S(=O)(=O)Nc2cc(Cl)ccc2N2CCOCC2)c1	-6	x	x	-16	72*
Cc1ccc2c(C)c(C(=O)NCC3CCOCC3)oc2c1C	-1	x	x	11	-1
CCCC(=O)N1CCN(c2nc(CC(C)C)c3c(c2C#N)CCC3)CC1	-4	83*	-23	29	2
CSc1ccccc1NC(=O)CN(C)CC(=O)Nc1c(F)cccc1F	-55*	-1	2	-16	1
CC(=O)Nc1ccc(-c2nc(-c3ccc4c(c3)CCC4)cs2)cc1	14	x	x	x	x
COc1ccc2c(c1C)CCC(C)(C#N)C2=O (stereo not drawn)	-6	x	x	-24	78*

Compound activity: PubChem, National Center for Advancing Translational Sciences (NCATS)
